From PubChem BioAssay (NCI) come the findings set out here.

This is part of a sample that, as a whole, favours compounds with a hit. Of some 83,000 tested, about 20% had one in any assay.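 For each line, cells grew in 96-well plates with the test compound present at a single concentration for 48 hours.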 A number with no mark means an inactive call. Active and inactive are the calls of the source. How the source made its calls: active means growth percent below 10; inactive means the rest.

This assay deals with OVCAR-8 ovarian. Briefly: NCI-60 one-dose screen, 48 h (100 = growth as untreated, 0 = no growth, -100 = all killed). The settings on record: 10 µM.
For `COc1cc(/C=C/C(=O)c2ccc(C(F)(F)F)cc2)ccc1Oc1nc(Nc2ccc(F)cc2)nc(N(C)C)n1`, the growth is 85%.
`Cc1ccc(/C=C/C(=O)c2ccc(NC(=O)CSc3nnc(-c4c[nH]c5ccccc45)n3-c3ccccc3)cc2)c(C)c1`: the growth is 1.17% (active).
Under `COc1ccc(/C=C/C(=O)c2ccc(S(=O)(=O)NCCNc3nc(Nc4ccc(F)cc4)nc(N(C)C)n3)cc2)cc1` stands 50.6%; under `N#Cc1c(-c2ccc(Cl)cc2)cc(-c2ccccc2)nc1OCc1ccccc1`, 93%; under `Nc1nnc(-c2c[nH]c3ncccc23)c(-c2c[nH]c3ccc(Br)cc23)n1`, 46.2%.
Under `CC(=O)OC[C@@]1(C)C2CC[C@]3(C)C(CC=C4C5CC(C)(C)CC[C@]5(C(=O)Nc5ccccc5)CC[C@]43C)[C@@]2(C)C[C@@H](OC(C)=O)[C@@H]1OC(C)=O` (some centres not stated) stands 32.7%; under `O=C(CSc1nnc(-c2c[nH]c3ccccc23)n1-c1ccccc1)Nc1ccc(C(=O)/C=C/c2cccc([N+](=O)[O-])c2)cc1`, 97.2%; under `C/C(=C\c1ccc(O)cc1O)c1ccc2ccc(O)cc2[o+]1`, 9.36% (active).
Under `CCCCOc1ccc(Nc2nc3ccccc3nc2Nc2ccc(OCCCC)cc2)cc1` stands 92.3%.
With `Nc1nc(Nc2ccc(Cl)cc2)nn1Cc1cccc(Br)c1`, the growth was 54.9%.
As to `COc1ccc(/C=N/N=C(\C)c2ccc3c(c2)Nc2ccccc2S3)cc1O`, the growth was 62.8%.
Under `O=C(CSc1nnc(-c2c[nH]c3ccccc23)n1-c1ccccc1)c1ccc(Br)cc1` stands 43.5%.
